GRP78 ERSR act: inducers of ER stress response in human glioma cells; U87-MG GRP78 promoter luciferase reporter, 16 h; Potency, µM, for the others: top-dose activation, actives largely listed as activators; hit rate 0.02% among 420,000; AID 602332; further: series mostly up to about 76 µM; % of control where 0% means no effect; nearly all actives have a fitted effect of over 35% in size
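Stably transfected U87-MG human glioma cells carrying a GRP78-based luminescent sensor were seeded at 1000 cells/well, pin-dosed with compounds and incubated 16 h. Luciferase reagent was then added, and end-point luminescence was read after 10 min at room temperature.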
GLS inhibitor: glutaminase GLS (human) inhibition. O94925. GLS enzymatic activity, qHTS titration. Potency, µM (doses to about 45.5 µM), for the others: at the top dose activity change, negative = inhibition, usual class: inhibitors. hit rate 0.21% among 410,000. AID 624170; further: on the % scale 0 is the no-effect control and ±100 the full control effect
Target sequence (O94925 whole entry, looked up): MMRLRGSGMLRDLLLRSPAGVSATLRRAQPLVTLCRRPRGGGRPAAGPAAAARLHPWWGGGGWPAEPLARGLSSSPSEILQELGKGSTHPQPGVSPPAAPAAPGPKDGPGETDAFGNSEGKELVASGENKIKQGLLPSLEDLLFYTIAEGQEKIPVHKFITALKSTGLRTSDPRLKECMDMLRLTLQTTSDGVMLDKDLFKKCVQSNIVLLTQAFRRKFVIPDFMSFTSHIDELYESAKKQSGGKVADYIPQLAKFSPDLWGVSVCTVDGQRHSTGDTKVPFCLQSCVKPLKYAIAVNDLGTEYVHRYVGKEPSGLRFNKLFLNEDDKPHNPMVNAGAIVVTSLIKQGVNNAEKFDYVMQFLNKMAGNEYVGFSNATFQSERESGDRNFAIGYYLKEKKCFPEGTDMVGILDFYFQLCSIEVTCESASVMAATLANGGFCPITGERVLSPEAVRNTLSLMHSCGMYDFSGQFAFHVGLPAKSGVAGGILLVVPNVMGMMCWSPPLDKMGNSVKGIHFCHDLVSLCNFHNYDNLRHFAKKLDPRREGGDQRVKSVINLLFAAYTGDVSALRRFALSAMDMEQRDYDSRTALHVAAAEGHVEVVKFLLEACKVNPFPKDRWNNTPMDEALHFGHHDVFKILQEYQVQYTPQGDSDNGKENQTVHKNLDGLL
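hKGA in 45 mM KH2PO4 (pH 8.2), 0.02% Tween-20 with compound, then 1mM L-Glutamine (stock as added) plus glutamate oxidase/HRP/Amplex red coupling mix. Fluorescence read initially and after 30 min at RT; signal change reflects glutamate formation.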
GLP-1R agonist: GLP-1 receptor (human) agonism. HEK293 GLP-1R CRE-luciferase, luminescence, 4-6 h; cells express a hypersensitive GLP-1R form. hit rate 0.007% among 380,000. P43220. Potency, µM (highest dose often 45.6 µM), inactives show at the highest dose activation, most hits filed as activators; further: % of control where 0% means no effect
ALOX12 inh: inhibitors of human 12S-lipoxygenase ALOX12; hit rate 1.1% among 580,000; Potency, µM (titrated, usually from 108 µM), inactives show at the highest dose activity change, negative = inhibition, most hits filed as inhibitors; P18054; purified 12hLO, xylenol orange hydroperoxide absorbance; further: on the % scale 0 is the no-effect control and ±100 the full control effect
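Purified human 12hLO at 150 nM in 25 mM Hepes, 0.01% Triton X-100, pH 7.0, preincubated 15 min at room temperature with compound. Reaction started with 40 uM arachidonic acid, 30 min at room temperature. Hydroperoxide measured by Fe-xylenol orange, 573/405 nm absorbance ratio.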
PTHR1 ag: agonists of human PTHR1 parathyroid hormone receptor; HEK293 GP2 PTHR1 cells, GloSensor cAMP luminescence, 1 h; Q03431; hit rate 0.075% among 410,000; Potency, µM (doses to about 115 µM), for the others: top-dose activation, usual class: activators; AID 743266; further: nearly all actives have a fitted effect of over 55% in size
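HEK-293-derived GP2 cells expressing PTHR1 and a GloSensor cAMP reporter, 3,000/well, plated overnight, given luciferin plus IBMX (each 0.5 mM as added) for 1 h at 37 °C, then compound for 1 h at 37 °C. Luminescence was read after 15 min at room temperature.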
GLP-1R inv ag: inverse agonists of human GLP-1 receptor; hit rate 1.6% among 410,000; Potency, µM (titrated, usually from 38.3 µM), for inactives: top-dose activity change, negative = inhibition, usual class: inhibitors; AID 624417; P43220; HEK293 GLP-1R CRE-luciferase, luminescence, 24 h; GLP-1R form is constitutively active; further: on the % scale 0 is the no-effect control and ±100 the full control effect; nearly all actives have a fitted effect of over 55% in size
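Using stably transfected HEK293 (constitutively active GLP-1R, cAMP-luciferase reporter), compounds were incubated 24 hr and luciferase measured by luminescence.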
An asterisk follows results filed as active; i = inactive; ? = inconclusive; . = not tested or not shown; [ ] = remark or other dose. Hits are enriched below; roughly 2.3% of the tested compounds scored in any of these assays. The call rests on the fitted dose curve; in most records, active means well fitted curve in the direction sought with a large enough effect; inconclusive means small, poorly fitted or top-dose-only effect, or another doubt; inactive means no such curve, though single readings can be large; an effect the other way counts as inactive or inconclusive. Potency means the concentration at half of the fitted maximal effect.

SMILES	GRP78 ERSR act	GLS inhibitor	GLP-1R agonist	ALOX12 inh	PTHR1 ag	GLP-1R inv ag
O=C(Nc1cccnc1Oc1ccccc1)c1cc(F)ccc1Br	.	.	.	58%	.	.
COc1ccc(-c2noc(CN3CCCC(C(=O)Nc4ccccc4)C3)n2)cc1OC (stereo unspecified)	.	.	.	-27%	.	.
CCc1ccccc1Nc1ncnc2c1cnn2-c1ccc(C)cc1C	1%	-4%	.	?	i	13µM*
O=C(CSc1nnc(-c2ccncc2)n1-n1cccc1)Nc1ccc2c(c1)OCO2	.	.	.	-10%	.	.
O=c1c2ccccc2c(C=NCCc2ccccc2)c(O)n1Cc1ccccc1	0%	7%	-19%	0%	i	5µM*
CCN(CC)S(=O)(=O)c1cccc(NS(=O)(=O)c2cccs2)c1	.	.	.	1%	.	.
Cc1ccc(OCCNC(=O)[C@H]2O[C@@H](n3ccc(N)nc3=O)[C@H](O)[C@@H]2O)cc1C	-4%	8%	0%	?	-22%	28%
Cc1nn(C)c(C)c1CNCc1ccnc(N2CCOCC2)c1	.	.	.	11µM*	.	.
Clc1ccc(-c2nnc3ccc(SCc4ccco4)nn23)cc1	.	.	.	-67%	.	.
O=C1C2CCCN2C(=O)N1CCCN1CCN(c2cccc(Br)c2)CC1 (stereo unspecified)	-2%	-5%	-4%	4µM*	-32%	-17%
O=c1ccc(N=Nc2ccccc2)ccc1O	-2%	21%	2%	45µM*	-64%	?
Oc1cccc(-c2c3nc(c(-c4cccc(O)c4)c4ccc([nH]4)c(-c4cccc(O)c4)c4nc(c(-c5cccc(O)c5)c5ccc2[nH]5)CC4)C=C3)c1	-6%	6%	-5%	3.6µM*	.	.
CC1=NN(/C(=N\c2nnc(C)s2)Nc2ccccc2)[C@H](c2cccc3ccccc23)S1	1%	1%	-6%	-1%	0%	-14%
CC1CN(C(=O)Cc2n[nH]c(=O)c3ccccc23)CCO1 (stereo unspecified)	.	.	.	-8%	.	.
CCN1C(=O)C(CC(=O)NCCc2ccccc2)N(NC(=O)c2ccc(Br)cc2)C1=S (stereo unspecified)	-4%	-2%	-2%	-3%	-6%	10µM*
COc1ccc(NC(=O)Cn2nnc(-c3ccccc3NS(=O)(=O)c3ccccc3)n2)cc1	-4%	-10%	-2%	.	-34%	7.1µM*
COc1cc(C#N)ccc1OCc1ccc(OC(F)F)c(OC)c1	.	.	.	-4%	.	.
O=C(O)/C=C/c1cc(Br)c(-c2ccc(Cl)cc2Cl)o1	.	.	.	40µM*	.	.
O=C(NCC1(COc2cnccn2)C[C@@H](O)[C@@H](O)C1)Nc1cccnc1 (stereo partly specified)	.	.	.	25µM*	.	.
CCN(CC)CCn1c2c(c(SCC(=O)Nc3cccc(C(F)(F)F)c3)nc1=O)CCC2	-2%	-10%	.	-19%	-12%	8%
CCN1C(=O)[C@H]2[C@@H](c3ccc(-c4ccccc4)cc3)N[C@@](C)(C(=O)OC)[C@H]2C1=O	-8%	8%	-5%	-16%	-24%	4%
CC(=O)Oc1c(-c2ccc(Br)o2)oc2ccccc2c1=O	0%	8%	0%	35µM*	-23%	5.6µM*
Cc1ccc(CNC(=O)c2c(C)[nH]c3ccccc23)cc1	.	.	.	5%	.	.
Cc1ccc(C2=NOC(=O)/C2=C\c2ccc(C)o2)cc1	3%	?	-5%	16µM*	-26%	-26%
CCc1ccc(NC(=S)Nc2cc(C(=O)O)ccc2N2CC3CC(C2)c2cccc(=O)n2C3)cc1 (stereo unspecified)	-2%	21%	20%	?	i	9%
SMILES	GRP78 ERSR act	GLS inhibitor	GLP-1R agonist	ALOX12 inh	PTHR1 ag	GLP-1R inv ag
CC(=O)Nc1ccc2c(C(C(=O)O)N3CCN(c4nc5c(cc4C#N)CCCC5)CC3)c[nH]c2c1 (stereo unspecified)	.	.	.	-2%	.	.
COc1ccc(S(=O)(=O)N2CCCC2C(=O)Nc2nnc(-c3cccnc3)s2)cc1 (stereo unspecified)	-3%	-17%	-1%	40µM*	-42%	-118%
CC(=O)Oc1cc(OC(C)=O)c2c(C)c(CC(=O)NCc3ccccc3)c(=O)oc2c1	.	.	.	-5%	.	.
CC(=O)c1ccc(N2CCN(C(C(=O)O)c3cn(C)c4ccc(C(=O)O)cc34)CC2)cc1 (stereo unspecified)	.	.	.	1%	.	.
CC(C)(C)c1cc(/C=N/O)cc(C(C)(C)C)c1O	-8%	5%	-8%	?	i	10µM*
NC(=S)NN=Cc1nccc2c(C(F)(F)F)cccc12	14%	3%	3%	?	-14%	1.3µM*
CCCC(C)NC(=O)CN(c1ccccc1)S(=O)(=O)N(C)C (stereo unspecified)	.	.	.	35%	.	.
COc1ccc2cc(C(=O)N(C)Cc3ccc(C(N)=O)cc3)[nH]c2c1	.	.	.	-8%	.	.
Cc1cccc(/C=C/c2onc(C)c2[N+](=O)[O-])n1	-2%	1%	-1%	3%	-27%	2.8µM*
Fc1ccccc1/C=C1\CCCC2=C1NC(=S)NC2c1ccccc1F (stereo unspecified)	-2%	0%	13%	32µM*	-4%	?
NNC(=S)Nc1ccc(Br)cc1	.	.	.	7.1µM*	.	.
CCCNC(=O)C(C)NC(=O)Cc1ccc(S(=O)(=O)N2CCCCC2)cc1 (stereo unspecified)	.	.	.	20µM*	.	.
CC(=O)NC(=S)Nc1ccc(NC(=O)c2cccc(Cl)c2)cc1	.	.	.	41%	.	.
Cc1ccc(OCCN2CCCC2)cc1	-3%	-1%	-5%	-14%	-13%	8%
COc1ccc(C)cc1NC(=O)c1cc(=O)[nH]c2ccccc12	.	.	.	-38%	.	.
CCOC(=O)C1(CC2CC2)CCN(C(=O)c2cc(C3CC3)nc3ccccc23)CC1	-2%	-2%	1%	13%	-21%	10µM*
CC1CCN(C(=O)C2CCCN(c3ncnc4c3nc3n4CCCCC3)C2)CC1 (stereo unspecified)	-1%	1%	23%	2%	i	-16%
O=c1[nH]c2ccc(S(=O)(=O)Nc3c(NC4CCCCC4)c4ccccc4oc3=O)cc2o1	.	.	.	40µM*	.	.
Cc1cc(C)cc(SCc2noc(C(=O)NCC3CC3)c2C(=O)NCC2CC2)c1	-2%	-2%	7%	-3%	-26%	8.9µM*
Cc1cccc(C2=NN(c3ccccc3)[C@H](CO)[C@H]2c2ccc(Cl)cc2)c1	-8%	0%	-4%	?	-23%	10µM*

Source: PubChem BioAssay
